Cruzain noTriton: blocks cruzain activity in detergent-free assay; purified cruzain, Z-FR-AMC fluorescence, no detergent; Potency, µM, inactives show max response, negative = inhibition, hits mostly inhibitors; 200,000 compounds, 2.3% hits;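 also: plate controls were enzyme without inhibitor for no effect and buffer without enzyme for full effect; nearly all actives have a fitted effect of over 40% in size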
Target sequence (P25779 123-467 limits assumed): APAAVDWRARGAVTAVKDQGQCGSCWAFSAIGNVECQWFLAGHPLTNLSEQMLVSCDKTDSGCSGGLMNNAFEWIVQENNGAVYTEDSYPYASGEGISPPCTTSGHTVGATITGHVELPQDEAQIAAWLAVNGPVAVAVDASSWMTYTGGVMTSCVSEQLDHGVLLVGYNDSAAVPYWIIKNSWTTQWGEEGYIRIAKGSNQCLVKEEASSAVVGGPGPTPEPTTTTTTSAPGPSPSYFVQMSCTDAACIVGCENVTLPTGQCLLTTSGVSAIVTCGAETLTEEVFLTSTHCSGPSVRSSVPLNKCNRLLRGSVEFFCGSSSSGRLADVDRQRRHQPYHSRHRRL
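Purified cruzain at 1.5 nM, pre-incubated 15 min with compound at room temperature in 100 mM sodium acetate pH 5.5, 5 mM DTT, 0.00005% Triton X-100. Reaction started with 2 uM Z-FR-AMC; AMC fluorescence increase over 60 s gives rate.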
Cruzain Triton: inhibitors of Trypanosoma cruzi cruzain with detergent; P25779; purified cruzain, Z-FR-AMC fluorescence, 0.01% Triton; Potency, µM, without a hit: max response, negative = inhibition, usual class: inhibitors; 200,000 compounds, 0.43% hits;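 also: plate controls were neutral wells for no effect and buffer without enzyme for full effect; nearly all actives have a fitted effect of over 40% in size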
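Read-out: AMC fluorescence (360 nm excitation, 450 nm emission), four reads over 2 min, first-to-third difference used. Conditions: cruzain 1.5 nM, Z-FR-AMC 2 uM, pH 5.5 acetate, 5 mM DTT, 0.01% Triton X-100.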
* marks the source's active call; other numbers are inactive results; ? = inconclusive. A selection: hits, their analogues and other compounds. The true share with any hit is near 2.4%. Calls follow the shape of the dose curve; as a rule, active = well fitted curve in the direction sought with a large enough effect; inconclusive = small, poorly fitted or top-dose-only effect, or another doubt; inactive = no such curve, though single readings can be large; an effect the other way counts as inactive or inconclusive. Potency is read from the fitted curve at half-maximal effect.

SMILES	Cruzain noTriton	Cruzain Triton
COc1ccc(NC(=O)CSC2=Nc3ccccc3C3=NC(CCC(=O)NCc4ccc(F)cc4)C(=O)N23)cc1Cl (stereo not given)	-5.1%	-4.0%
CC(C)Oc1ccc(CN2CCc3nc(Nc4ccc5c(c4)OCCO5)ncc3C2)cc1	-6.8%	-4.7%
COc1ccc(N(C(=O)c2cccc(C)c2)S(=O)(=O)c2ccc(Cl)cc2)cc1	-29.5%	-3.0%
CCC1CCCCN1C(=O)Cn1c(=O)oc2cc(S(=O)(=O)N3CCCCC3)ccc21 (stereo not given)	3.7%	1.4%
CCOc1ccccc1CNS(=O)(=O)c1cc2c(cc1C)NC(=O)CO2	-14.9%	-0.3%
COC(=O)c1cccnc1-n1c(=O)c2cccnc2n(CC(=O)Nc2cccc(C)c2)c1=O	10.8%	2.3%
C=CCC(C)(Nc1ccccc1)C(=O)OCC (stereo not given)	5.4%	4.7%
Cc1ccc(-n2ncc3c(NCCc4ccccc4)ncnc32)cc1Cl	2.0%	0.0%
CC(C)NC(=O)C1CCN(C(=O)N2CCOc3ccc(Cl)cc32)CC1	-2.6%	-3.5%
CCOC(=O)c1sc(NC(=O)c2ccc(CC)s2)nc1C	15.8µM*	3.8%
CN1CCN(c2nc(-c3ccc4c(c3)OCO4)nc3ccccc23)CC1	-11.4%	-2.7%
Cc1cc2nn(-c3cccc4ccccc34)nc2cc1N	15.8µM*	-3.3%
CC(C)NC(=O)N1CC[C@@]2(CCCN(C(=O)Oc3ccccc3)C2)C1	6.8%	2.8%
N#CCCN/N=C(\Cc1nc2ccccc2[nH]1)c1ccccc1	-5.0%	-0.5%
Cc1oc2ncnc(N3CCOCC3)c2c1C(=O)NCc1ccccc1	3.3%	-2.2%
CC(C)CC(=O)Nc1nnc(S(=O)(=O)N(CC(C)C)c2ccccc2)s1	1.0%	-5.2%
CCCN1C(=O)/C(=C\C=C2/C=CN(CC)c3ccccc32)SC1=S	-8.2%	-5.8%
CCc1ccc(C2Sc3ccccc3NC3=C2C(=O)c2ccccc23)cc1 (stereo not given)	?	-8.0%
COc1ccc(-c2cc(C(=O)Nc3cccc(O)c3)on2)cc1OC	1.8%	-10.7%
COc1ccccc1NC(=O)CN1C(=O)C2(SCC(=O)N2c2ccc(F)c(F)c2)c2ccccc21 (stereo not given)	15.8µM*	-5.2%
O=C(Cn1c(SCc2cccc(F)c2)nc2ccncc21)Nc1ccc(Cl)cc1F	7.2%	-19.8%
O=C(COC(=O)c1ccc(O)cc1)Nc1ccc(Cl)cc1C(=O)c1ccccc1	-12.4%	-10.9%
CCOC(=O)c1cc(C)n(CCc2ccccc2)c1C	0.6%	-4.1%
Cc1ccc(Cn2cc(/C=C(/C#N)C(=O)Nc3cccc(Cl)c3)c3ccccc32)cc1	7.94µM*	-2.8%
O=C(CNc1ccc2c(c1)OCO2)N/N=C\c1cn(Cc2ccc(F)cc2)c2ccccc12	?	0.1%
SMILES	Cruzain noTriton	Cruzain Triton
Cc1ccc(NC(=O)N2CC3CCCN3c3ccccc32)cc1C (stereo not given)	?	-16.6%
C=C(C)Cn1c(SCC(=O)N/N=C/c2c(O)ccc3ccccc23)nc2ccccc2c1=O	15.8µM*	-4.5%
COc1cc2c(cc1NC(=O)COC(=O)[C@@H](NC(=O)c1ccccc1)C(C)C)oc1ccccc12	31.6µM*	-8.6%
COc1ccc(S(=O)(=O)NCC(c2ccco2)N2CCN(c3ccc(F)cc3)CC2)cc1C (stereo not given)	2.6%	-7.1%
COc1ccc(C)cc1N(C(=O)c1ccccc1F)c1nc2ccccc2s1	1.58µM*	-5.2%
N#Cc1nc(-c2cccc3ccccc23)oc1N1CCCCC1	?	-3.4%
O=C1CCC/C(=N/NC(=O)c2ccc(CN3c4cccc5cccc(c45)S3(=O)=O)cc2)C1	-1.9%	-4.8%
O=C(O)c1ccccc1Cl	9.3%	0.7%
CCN(CC)c1ccc(C=C(c2nnnn2-c2ccc(C)cc2)c2nnnn2-c2ccc(C)cc2)cc1	31.6µM*	-4.9%
O=S1(=O)N=C(Nc2ccc(N3CCOCC3)cc2)c2ccccc21	-18.9%	-4.0%
COC(=O)Cc1c(C)c2ccc(O)c(CN3CCCC(C)C3)c2oc1=O (stereo not given)	?	25.1µM*
O=Nc1c(O)[nH]c2ccccc12.[Cu].[O-]/N=C1/C(=[OH+])Nc2ccccc21	5.9%	-0.3%
COc1ccc(-n2ncc(C(=O)N3CCN(Cc4ccccc4)CC3)c2C2CCN(C(=O)OC(C)(C)C)CC2)cc1	-10.8%	-2.5%
C=CCN1C(=O)/C(=C\c2ccc(Cl)cc2)N=C1SCC(=O)NC1CCCCC1	10µM*	1.0%
CCCCC(=O)Cl	-6.2%	1.6%
O=C(COC(=O)C1CC(=O)N(c2nc(-c3ccccc3)cs2)C1)c1ccccc1 (stereo not given)	25.1µM*	-5.1%
O=C(CSc1nc2ccccc2[nH]1)NC1CCCc2ccccc21 (stereo not given)	1.9%	?
NS(=O)(=O)c1cc(Br)c(N=Nc2ccc(O)c3ncccc23)c(Br)c1	-4.9%	5.6%
O=C(Nc1sc2c(c1C(=O)NCc1ccccc1)CCCC2)c1cc(=O)c2cc(Cl)ccc2o1	1.4%	-0.6%
COc1ccc(NC(=O)CSc2nc(O)cc(=O)n2-c2ccccc2OC)cc1	15.8µM*	?
COc1ccc(NC(=O)CSc2nc(-c3ccco3)cc(C(F)(F)F)n2)cc1	-6.4%	-1.6%
CCOC(=O)c1sc(NC(=O)/C=C/c2c(F)cccc2Cl)nc1C	12.6µM*	-7.6%
O=C(O)C1NCCc2ccccc21 (stereo not given)	10.5%	4.0%
CCOC(=O)c1c(NC(=O)c2ccccc2OCC)sc2c1CCC(CC)C2 (stereo not given)	2.2%	-0.5%
Cc1cccc(C)c1NC(=O)Cn1nnc(-c2ccc(N3CCOCC3)cc2)n1	20µM*	-4.3%
SMILES	Cruzain noTriton	Cruzain Triton
CCOc1ccccc1Nc1nc(-c2sc(NC(=O)c3ccc([N+](=O)[O-])cc3)nc2C)cs1	6.31µM*	1.4%
O=C(CSc1nnc2c3ccccc3c3ccccc3c2n1)Nc1ccccc1F	7.94µM*	-16.7%
COc1ccc(C(C(=O)NC2CCCCC2)N(C(=O)CCl)c2ccc(Cl)cc2)cc1 (stereo not given)	?	2.4%
CN(C)c1ncc2ncc(=O)n(C[C@H]3CCCO3)c2n1	-7.9%	-10.3%
Cc1cc(C(=O)COc2cccc(-n3cnnn3)c2)c(C)n1-c1ccccc1	20µM*	-6.7%
Cc1nn(-c2ccccc2)c(N2CCCC2)c1/C=N/NC(=O)c1cc2ccccc2cc1O	15.8µM*	-6.8%
CCCn1c(-c2ccc(F)cc2)nc2c(NCCN3CCCCC3)nc(C)nc21	-5.8%	2.2%
O=[N+]([O-])c1cccc2ccc(/C=C/c3ccc(C(F)(F)F)cc3)nc12	-3.8%	-9.8%

Bioassay records: PubChem BioAssay, National Center for Advancing Translational Sciences (NCATS)
